Test: probe aEGFR binding to arrayed compounds – biochemical, biotinylated probe, 635/667 nm fluorescence, primary screen (AID 1097);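 further: probe is a biotinylated anti-EGFR antibody binding compounds printed on slides; score combines fluorescence near 667 nm and signal to noise of each spot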
Settings: small-molecule microarray, higher = more signal

Q: For [N-]=[N+]=Nc1ccccc1[C@H]1OC(c2ccc(OCCCO)cc2)=N[C@@]1(Cc1ccccc1)C(=O)N1CCCCC1, which composite z-score is on record?
A: Its composite z-score is 0.286.

Q: With CCCNC(=O)[C@@]1(c2ccc([N+](=O)[O-])cc2)CC(=O)N(C2CCCCC2)[C@@H]1c1ccc(CO)cc1 as the molecule, how does the composite z-score read?
A: The composite z-score was -0.0729.

Q: Which composite z-score does the source give for CN1C(=O)C2C=CC(C(O)c3ccccn3)N(N(c3ccccc3)c3ccccc3)C2C1=O (stereo unspecified) here?
A: Its composite z-score is 0.0353.

Q: With COCCOC(=O)N1C(=O)[C@@]2(c3cc(C#CC4=CCCCC4)ccc31)[C@H](c1ccc(O)cc1)N1[C@H](c3ccccc3)[C@H](c3ccccc3)OC(=O)[C@H]1[C@@H]2C(=O)N1CCN(c2ncccn2)CC1 as the molecule, how does the composite z-score read?
A: Its composite z-score is -0.348.

Q: With C[N+](C)(C)CCCCCCNC(=O)[C@H]1C[C@H]2C(=O)N[C@@H](Cc3ccccc3)C(=O)N2[C@H]1c1ccc(O)cc1 as the molecule, how does the composite z-score read?
A: Its composite z-score is -0.136.

Q: Which composite z-score does the source give for O=C1NC(=O)C2C1C=CC(C(O)c1cccc3ccccc13)N2Nc1ccc(Cl)cc1Cl (stereo unspecified) here?
A: The composite z-score was 0.131.

Q: Which composite z-score does the source give for COC(=O)[C@@]1(Cc2ccc(F)cc2)[C@H]2c3cc(C(=O)N4CCCC4)n(CCc4ccc(O)c(O)c4)c3C[C@H]2CN1C(=O)c1ccccc1 here?
A: The composite z-score was 0.978.

Q: For O=C(CS)NCCCCCCNC(=O)[C@H]1C[C@H]2C(=O)N[C@@H](Cc3ccccc3)C(=O)N2[C@H]1c1ccc(O)cc1, which composite z-score is on record?
A: Its composite z-score is -0.105.

Q: Which composite z-score does the source give for C#CCN([C@@H](Cc1ccc(O)cc1)C(=O)OC)[C@@H](/C=C/C1CC1)[C@H](O)Cc1ccccc1 here?
A: Its composite z-score is -0.13.

Q: Which composite z-score does the source give for CCOC(=O)c1ccc(NC(=O)O[C@H]2[C@H](OC(=O)Nc3ccc4c(c3)OCO4)[C@@H](OC(=O)Nc3ccc4c(c3)OCO4)[C@@H](OC)O[C@@H]2CO)cc1 here?
A: The composite z-score was 0.0815.

Q: For O=c1n(-c2ccccc2)c(=O)n2n1CC(COc1ccccc1)=C([C@H](O)CCc1ccccc1)[C@@H]2CO, which composite z-score is on record?
A: The composite z-score was -0.08.

Q: Which composite z-score does the source give for COc1ccc([Si](C)(C)[C@@H]2[C@@H](CC(=O)N3Cc4ccccc4C[C@H]3CO)O[C@]3(C(=O)N(Cc4cccc(N5C(=O)c6cccc7cccc5c67)c4)c4ccccc43)[C@H]2C)cc1 here?
A: Its composite z-score is 0.0276.

Q: Which composite z-score does the source give for CN(C)C(=O)[C@]1(CCS(=O)(=O)c2ccccc2)N=C(c2ccc(OCCCO)cc2)O[C@@H]1c1ccccc1N=[N+]=[N-] here?
A: Its composite z-score is 0.204.

Q: Which composite z-score does the source give for COC(=O)[C@@]1(Cc2ccc(OC)cc2)[C@H]2c3cc(C(=O)N4CCCC4)n(Cc4c(-c5ccccc5)noc4C)c3C[C@H]2CN1C(=O)c1ccccc1 here?
A: Its composite z-score is 0.374.

Q: With O=C1O[C@H](c2ccccc2)[C@H](c2ccccc2)N2[C@H]1[C@@H](C(=O)O)[C@]1(C(=O)Nc3ccc(C#CC4=CCCCC4)cc31)[C@H]2c1ccc(O)cc1 as the molecule, how does the composite z-score read?
A: Its composite z-score is -0.0353.

Q: Which composite z-score does the source give for COc1cc2c(cc1OC)CN(C(=O)[C@@H]1[C@H]3C(=O)O[C@H](c4ccccc4)[C@H](c4ccccc4)N3[C@H](c3ccc(OCCO)cc3)[C@@]13C(=O)Nc1ccccc13)CC2 here?
A: The composite z-score was 0.134.

Q: For COC(=O)[C@@]1(Cc2ccccc2)[C@H]2c3cc(C(=O)N(C)C)n(CCN4CNCC4=O)c3C[C@H]2CN1C(=O)c1ccccc1, which composite z-score is on record?
A: Its composite z-score is 0.385.

Q: Which composite z-score does the source give for CN(C)c1ccc(C(O)C2C=CC3C(=O)N(c4ccccc4)C(=O)C3N2Nc2ccc([N+](=O)[O-])cc2)cc1 (stereo unspecified) here?
A: Its composite z-score is -0.0234.

Q: Which composite z-score does the source give for C=C(C)c1cc2c(c(CCCCCC)n1)[Si](C(C)C)(C(C)C)OC2 here?
A: The composite z-score was -0.287.

Q: Which composite z-score does the source give for O=C1O[C@@H](c2ccccc2)[C@@H](c2ccccc2)N2[C@@H](c3ccc(O)cc3)[C@]3(C(=O)Nc4ccc(C#CC5(O)CCCCCC5)cc43)[C@@H](C(=O)NC[C@H](O)c3ccccc3)[C@H]12 here?
A: The composite z-score was -0.162.

Q: With COCCCNC(=O)[C@@]1(Cc2ccccc2N=[N+]=[N-])N=C(c2ccc(OCCCO)cc2)O[C@H]1c1ccccc1 as the molecule, how does the composite z-score read?
A: The composite z-score was -0.096.

Q: With O=C1O[C@H](c2ccccc2)[C@H](c2ccccc2)N2[C@H]1[C@@H](C(=O)Nc1nc3ccccc3s1)[C@]1(C(=O)Nc3ccc(C#CCCO)cc31)[C@H]2c1ccc(O)cc1 as the molecule, how does the composite z-score read?
A: Its composite z-score is 0.346.

Q: With COC(=O)[C@@]1(Cc2ccccc2)[C@H]2c3cc(C(=O)N(C)C)n(CCc4ccc(O)c(OC)c4)c3C[C@H]2CN1C(=O)c1ccccc1 as the molecule, how does the composite z-score read?
A: Its composite z-score is 0.992.

Q: For O=C1OCC=C[C@H]2OC34C=CCN(c5ccc(Cl)cc5)C(=O)[C@H]3N(CCO)C(=O)[C@@H]4[C@@H]12 (stereo partly specified), which composite z-score is on record?
A: The composite z-score was -0.321.

Q: Which composite z-score does the source give for CC(C)Cc1ccc(CN2CC[C@@H](NC(=O)Nc3ccccc3)C2)cc1 here?
A: Its composite z-score is -0.0214.

Q: With C=CCC(OC(C)=O)[C@@H]1[C@@H](N(Cc2cc3ccccc3o2)C(=O)c2ccc(-c3ccccc3)cc2)c2cc(OCCCO)ccc2N1C(=O)c1ccc2ccccc2c1 (stereo partly specified) as the molecule, how does the composite z-score read?
A: The composite z-score was -0.0981.

From PubChem BioAssay
